# Hit rate of the full screen: of about 1,400 compounds, about 1,100 (79%) were called active.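 The calls were made as follows: active = fitted half-maximal concentration of a falling signal no higher than twice the top valid dose in every test run; inconclusive = runs disagree, or flat partial inhibition, or poor fit; inactive = every run inactive: flat, wrong direction, or potency beyond limit.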 The set was probably picked from earlier hits. The list is a sample of the results. Entries with a potency or affinity are not part of this list.
# Assay: inhibitors of clade B AD8 Env fusion, dose response, cell-based, cherry-pick (AID 652062)
# Conditions: HeLa-AD8 Env / CEM-CCR5 cell fusion, luciferase; at 35 µM (top of the series) unless noted
row,SMILES,"activity change, negative = inhibition"
1,Cc1onc(-c2ccccc2)c1C(=O)OCCOc1cccc(Cl)c1,-18.8%
2,CC1(C)N=C(N)N=C(N)N1CCCCc1ccccc1,3.6%
3,CS(=O)(=O)N1CCN(c2ccccc2NC(=O)C(c2ccccc2)c2ccccc2)CC1,38.4%
4,O=C(O)C[C@@H]1C=C[C@H](NC(=O)Nc2ccccc2)[C@H](CO)O1,-16.5%
5,O=C(O)C[C@@H]1CC[C@@H](NC(=O)c2ccncc2)[C@H](CO)O1,28.7%
6,O=C(O)C[C@@H]1C=C[C@@H](NC(=O)Nc2ccccc2)[C@H](CO)O1,11.3%
7,Cc1cccc(C)c1N(CC(O)Cn1c2ccccc2c2ccccc21)S(C)(=O)=O (stereo unspecified),16%
8,Cc1ccc(-c2ccc3c(c2)O[C@@H](CN(C)Cc2cccnc2)[C@H](C)CN([C@H](C)CO)S3(=O)=O)cc1,-56.7%
9,C[C@@H]1CN([C@H](C)CO)S(=O)(=O)c2ccc(-c3ccncc3)cc2O[C@@H]1CN(C)Cc1ccc(Oc2ccccc2)cc1,160%
10,COc1ccccc1C#Cc1ccc2c(c1)O[C@@H](CN(C)Cc1ccncc1)[C@H](C)CN([C@H](C)CO)S2(=O)=O,10.1% [at 16 µM]
11,COc1ccccc1CN1C(=O)CN(C2CCCCCC2)C(=O)C1c1ccc(F)cc1 (stereo unspecified),20.3%
12,Cc1ccc(-n2nc3c(c2NC(=O)c2ccco2)CS(=O)C3)cc1 (stereo unspecified),-28.9%
13,COc1ccccc1CN(C)C(=O)CN1CCN(C(=O)c2cccs2)CC1,-1.14%
14,O=C(C[C@@H]1C[C@H]2c3cc(NC(=O)NC4CCCCC4)ccc3O[C@H]2[C@@H](CO)O1)NCc1ccncc1,17.5%
15,O=C(C[C@H]1C[C@@H]2c3cc(NC(=O)C4CCC4)ccc3O[C@@H]2[C@@H](CO)O1)NCC(F)(F)F,7.19%
16,O=C(C[C@@H]1C[C@@H]2c3cc(NC(=O)C4CCOCC4)ccc3O[C@@H]2[C@H](CO)O1)NCCc1ccccc1,-21%
17,O=C(C[C@@H]1C[C@@H]2c3cc(NC(=O)C4CCC4)ccc3O[C@@H]2[C@@H](CO)O1)NCc1ccc2c(c1)OCO2,48.6%
18,O=C(C[C@@H]1C[C@H]2c3cc(NC(=O)C4CCOCC4)ccc3O[C@H]2[C@@H](CO)O1)NCc1ccccc1,37.3%
19,O=C(C[C@@H]1C[C@@H]2c3cc(NC(=O)C4CCC4)ccc3O[C@@H]2[C@@H](CO)O1)NCC(F)(F)F,37%
20,O=C(C[C@H]1C[C@@H]2c3cc(NC(=O)C4CCC4)ccc3O[C@@H]2[C@@H](CO)O1)NCc1ccc2c(c1)OCO2,25.6%
21,CN(C)C(=O)C[C@H]1C[C@@H]2c3cc(NC(=O)NC4CCCCC4)ccc3O[C@@H]2[C@H](CO)O1,-20.7%
22,O=C(C[C@@H]1C[C@@H]2c3cc(NC(=O)c4ccc5c(c4)OCO5)ccc3O[C@@H]2[C@@H](CO)O1)NCc1ccc(Oc2ccccc2)cc1,0.613% [at 16 µM]
23,O=C(C[C@@H]1C[C@@H]2c3cc(NC(=O)Nc4ccccc4)ccc3O[C@@H]2[C@@H](CO)O1)NCc1ccccc1,42.6% [at 30 µM]
24,O=C(C[C@H]1C[C@H]2c3cc(NC(=O)C4CCC4)ccc3O[C@H]2[C@@H](CO)O1)NCc1ccc2c(c1)OCO2,38.8% [at 30 µM]
25,O=C(C[C@H]1C[C@H]2c3cc(NC(=O)Cc4ccncc4)ccc3O[C@H]2[C@@H](CO)O1)NCc1ccncc1,20.8%
26,COc1ccc(S(=O)(=O)N(C)C[C@@H]2Oc3ccc(NC(=O)C4CCCCC4)cc3CC(=O)N([C@@H](C)CO)C[C@@H]2C)cc1,5.28% [at 16 µM]

row,SMILES,"activity change, negative = inhibition"
1,O=C(N[C@@H]1CC[C@H](CCNS(=O)(=O)c2ccc(F)cc2)O[C@@H]1CO)C1CC1,21.6%
2,C[C@@]12C(=O)N(Cc3ccco3)CC(=O)N1[C@H]1c3ccccc3OC[C@@H]1[C@@H]2c1ccccc1,2.22%
3,COc1cc2c(cc1OC)C(=O)N1[C@H]3c4cc(Cl)ccc4OC[C@@H]3[C@H](c3ccccc3)[C@]1(C)C(=O)N2,-26.3%
4,C[C@H]1NC(=O)[C@@]2(C)[C@H](c3ccccc3)[C@H]3COc4ccccc4[C@@H]3N2C1=O,80.3%
5,Cc1cc(Cl)ccc1OCC(=O)NNC(=O)C1CSC2(C)CCC(=O)N12 (stereo unspecified),1.11%
6,COc1ccc([Si](C)(C)[C@H]2[C@H](CCO)O[C@@]3(C(=O)N(Cc4cccc(N5CCOC5=O)c4)c4ccccc43)[C@@H]2C)cc1,108%
7,COc1ccc(S(=O)(=O)N2CCCCC2)cc1NC(=O)CN(Cc1ccco1)Cc1ccco1,-14.6%
8,COc1ccc(S(=O)(=O)N2CCCCC2)cc1NC(=O)CCCOc1ccc(C)cc1,3.18%
9,CCCCCCOc1ccc(OC(=O)c2ccncc2)cc1,-6.3%
10,COc1ccc(-c2c(C)nn3c(C(F)(F)F)cc(C)nc23)cc1,123%
11,CSc1ncccc1C(=O)OCC(=O)Nc1ccc(C)c(S(=O)(=O)N2CCOCC2)c1,-12.3% [at 16 µM]
12,O=C(COC(=O)c1cc(S(=O)(=O)N2CCOCC2)ccc1O)NCc1ccc2c(c1)OCO2,28.5%
13,CC(=O)Nc1ccc(C(=O)OCC(=O)NC(=O)NCc2ccccc2)cc1,16.9%
14,COCC(=O)Nc1ccc2c(c1)C(=O)N(C)C[C@@H](OC)[C@H](C)CN(C(C)=O)[C@H](C)CO2,28.2%
15,CCCC(=O)Nc1ccc2c(c1)OC[C@H](C)N(C(=O)CN(C)C)C[C@@H](C)[C@H](OC)CN(C)C2=O,-2.16%
16,CO[C@H]1CN(C)C(=O)c2ccc(NC(=O)Nc3cccc(F)c3)cc2OC[C@@H](C)N(C(C)=O)C[C@H]1C,72.4%
17,CO[C@H]1CN(C)C(=O)c2cc(NC(=O)c3ccc(F)cc3)ccc2OC[C@H](C)N(C(=O)CN(C)C)C[C@@H]1C,6.3%
18,CO[C@H]1CN(C)C(=O)c2ccc(NC(=O)Nc3cccc(F)c3)cc2OC[C@H](C)NC[C@H]1C,25.2%
19,CCc1ccc(C(=O)CN2C(=O)NC(C)(c3ccc(C)cc3)C2=O)cc1 (stereo unspecified),-27.5%
20,COc1cccc(S(=O)(=O)N(C)C[C@H]2Oc3cc(C4=CCCC4)ccc3S(=O)(=O)N([C@H](C)CO)C[C@@H]2C)c1,27.1%
21,C[C@H]1CN([C@@H](C)CO)C(=O)Cc2cc(NS(=O)(=O)c3ccccc3)ccc2O[C@@H]1CN(C)Cc1ccc(Cl)c(Cl)c1,-28.9%
22,C[C@@H]1CN([C@H](C)CO)C(=O)c2cc(NS(=O)(=O)c3ccc(F)cc3)ccc2O[C@H]1CN(C)Cc1ccc(C(F)(F)F)cc1,-13.8%
23,COc1ccc(-c2cn(CC[C@H]3CC[C@H](NS(=O)(=O)c4ccccc4C)[C@H](CO)O3)nn2)cc1,2.4%
24,COc1ccccc1S(=O)(=O)N[C@H]1CC[C@H](CC(=O)N2CCN(C)CC2)O[C@H]1CO,-27.9%
25,COc1ccc(S(=O)(=O)N[C@@H]2CC[C@@H](CC(=O)NCCc3ccncc3)O[C@@H]2CO)cc1,-13%
26,CNC[C@H]1Oc2c(NC(=O)Nc3ccc4c(c3)OCO4)cccc2C(=O)N([C@H](C)CO)C[C@@H]1C,65.2%

row,SMILES,"activity change, negative = inhibition"
1,COC(=O)[C@H](Cc1ccccc1)NC(=O)Cn1cnc(C(=O)Nc2ccc(C)c(C)c2)n1,23.2%
2,CCOc1ccccc1C(=O)NCC(=O)NNC(=O)CN(C)S(=O)(=O)c1ccc(Cl)cc1,-52.6%
3,Nc1c(S(=O)(=O)c2ccccc2)cnc2c(-c3ccc(F)cc3)cnn12,63.4% [at 16 µM]
4,COc1ccc(OC)c(-c2cc(C(=O)Nc3c(C)nn(Cc4ccc(Cl)cc4)c3C)no2)c1,-43.8%
5,Cc1ccc2c(c1)c1c3n2CCN(CCC#N)C3CCC1 (stereo unspecified),81.2%
6,N#C[C@H]1[C@@H](c2ccccc2/C=C/c2ccccc2)[C@@H](CO)N1S(=O)(=O)c1cccc(F)c1,108%
7,N#C[C@@H]1[C@H](c2ccc(-c3ccccc3F)cc2)[C@@H](CO)N1C(=O)c1ccccn1,-32.3%
8,CCC(=O)N(C)C(c1ccccc1Cl)c1nnnn1-c1c(C)cccc1C (stereo unspecified),49.6%
9,Cc1ccc(S(=O)(=O)N(C)C)cc1NC(=O)C(C)N(C)CCOc1ccc(Cl)cc1 (stereo unspecified),-21.5% [at 8 µM]
10,COc1ccc(NC(=O)CN2CCC(C(N)=O)(N3CCCCC3)CC2)cc1,-10%
11,COCC(=O)N(C)C[C@H]1Oc2ncc(Br)cc2C(=O)N([C@H](C)CO)C[C@H]1C,50.8%
12,O=C(c1ccccc1)N1CCN(c2ncnc3sc4c(c23)CCC4)CC1,-54.4%
13,COCCCNC(=O)c1sc2ncnc(N3CCc4ccccc4C3)c2c1C,60.7%
14,Cc1ccc(C2Oc3ccccc3C3=C2C(c2cccs2)n2ncnc2N3)cc1 (stereo unspecified),12.9%
15,CC(NNC(=S)N1CCCCCC1)c1ccc2ccccc2n1 (stereo unspecified),-26.1%
16,CN1CC(c2ccccc2)C2(SC(=S)N(Cc3ccco3)C2=O)C12C(=O)Nc1ccccc12 (stereo unspecified),-103%
17,C[C@H]1CN([C@@H](C)CO)C(=O)c2cccc(NC(=O)c3ccncc3)c2O[C@@H]1CN(C)C(=O)Nc1cccc2ccccc12,63.7%
18,CNC[C@H]1Oc2c(NC(=O)Nc3cccc4ccccc34)cccc2C(=O)N([C@H](C)CO)C[C@H]1C,104%
19,O=C(NCc1cccc(F)c1)[C@@H]1[C@@H](CO)[C@@H]2Cn3c(ccc(-c4cccnc4)c3=O)[C@H]1N2CC1CC1,1.91%
20,NC(=S)c1ccc(OCCCc2ccccc2)cc1,30.2%
21,O=C(C[C@@H]1C=C[C@@H](NC(=O)c2ccccc2)[C@H](CO)O1)NCc1ccc(Oc2ccccc2)cc1,-28.3%
22,C[C@H]1CN([C@@H](C)CO)C(=O)c2cccc(NS(=O)(=O)c3ccc(Cl)cc3)c2O[C@@H]1CN(C)Cc1ccc(C(F)(F)F)cc1,9.5%
23,C[C@@H]1CN([C@H](C)CO)C(=O)c2cccc(NS(=O)(=O)c3ccc(Cl)cc3)c2O[C@@H]1CN(C)Cc1ccc(Cl)c(Cl)c1,-25.6%
24,CN(C)CC(=O)Nc1ccc2c(c1)[C@H]1C[C@@H](CC(=O)NCCc3ccccc3)O[C@H](CO)[C@H]1O2,14.9% [at 30 µM]

# Source: PubChem BioAssay AID652062 (Broad Institute, 2013)
